Sm TGR inh – inhibitors of Schistosoma mansoni thioredoxin glutathione reductase | Q962Y6 | purified TGR, DTNB reduction, TNB absorbance 405 nm | Potency, µM (highest dose often 114 µM), actives largely listed as inhibitors | 360,000 tested, 3% active | AID 485364; note: nearly all actives have a fitted effect of over 60% in size
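First, TGR (20 nM dispensed) and NADPH were mixed with compound. Second, a 15 min room-temperature incubation followed. Third, further NADPH and then DTNB were added to start the reaction. Finally, TNB absorbance was monitored kinetically.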
Pf growth 48h – inhibits P. falciparum growth in the first generation, 48 h; P. falciparum luciferase growth in erythrocytes, 48 h; Potency, µM (highest dose often 28.7 µM), usual class: inhibitors; 310,000 tested, 5.9% active; AID 504832
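Firefly luciferase activity from engineered P. falciparum reports growth; inhibitors lower the luminescent signal. Cultures contained 2% hematocrit erythrocytes at 0.1% final parasitemia.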
HCMV inh – inhibitors of human cytomegalovirus. HFF cells, HCMV-luciferase reporter, 72 h; hits give low values. AID 1259415. activity change, negative = inhibition, % at 57.5 µM. 410,000 tested, 4.5% active; in the data active = activity change below about -60%; inconclusive = no clear call, values can overlap the other calls; inactive = above about -39%
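After 16 h attachment at 37C, HFF cells received test compound and HCMV-luciferase (1 PFU/cell); reporter luminescence read 72 h later, data normalized against buffer-only and known inhibitor Salinomycin.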
Pf growth 96h – inhibits malaria parasite growth, 96 h | AID 504834 | P. falciparum luciferase reporter growth, 96 h | Potency, µM (titrated, usually from 28.7 µM), usual class: inhibitors | 320,000 tested, 6.9% active
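Readout is luminescence from an integrated firefly luciferase in P. falciparum. Red cells, 2% hematocrit and 0.05% parasitemia final, were cultured with compound through two parasite generations (96 hours) at 37 C, 5% CO2.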
FBPA Giardia inh – Giardia lamblia aldolase inhibition; AID 2451; 290,000 tested, 0.71% active; A8B2U2; Potency, µM (doses to about 59.6 µM), most hits filed as inhibitors; purified Giardia FBPA; note: nearly all actives have a fitted effect of over 55% in size
Target sequence (A8B2U2 whole entry, looked up): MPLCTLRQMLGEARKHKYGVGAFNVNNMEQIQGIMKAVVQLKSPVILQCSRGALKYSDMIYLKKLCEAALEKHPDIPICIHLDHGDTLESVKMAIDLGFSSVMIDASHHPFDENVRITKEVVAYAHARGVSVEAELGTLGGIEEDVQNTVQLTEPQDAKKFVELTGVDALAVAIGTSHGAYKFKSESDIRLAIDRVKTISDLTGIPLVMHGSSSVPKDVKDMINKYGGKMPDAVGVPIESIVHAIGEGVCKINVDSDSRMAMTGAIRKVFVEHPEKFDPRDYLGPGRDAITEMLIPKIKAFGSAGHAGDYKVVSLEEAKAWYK
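40 nM FBPA preincubated 10 min at RT with compound (up to 57.5 uM final), then substrate plus GAPDH/TPI/NAD/arsenate coupling and diaphorase/resazurin added. Fluorescence read after 20 min at RT, 525/598 nm.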
A number is an active result; i = inactive; ? = inconclusive; nt = no result shown; [ ] = remark or other dose. Only some compounds are listed: those with a hit (about 14% of all), similar ones and a draw of the others. Unless noted, calls come from the whole dose curve; as a rule, active = well fitted curve in the direction sought with a large enough effect; inconclusive = small, poorly fitted or top-dose-only effect, or another doubt; inactive = no such curve, though single readings can be large; an effect the other way counts as inactive or inconclusive.

SMILES	Sm TGR inh	Pf growth 48h	HCMV inh	Pf growth 96h	FBPA Giardia inh
CC(OC(=O)c1ccc(NC(=O)CC#N)cc1)C(=O)NC(c1ccccc1)c1ccccc1 (centres undefined)	nt	nt	i	nt	nt
COc1ccc(Nc2cc3c(cn2)cc(-c2cccnc2)n3C)cn1	nt	nt	i	nt	nt
CCC(=O)OCC(=O)[C@@]1(OC(=O)CC)[C@H](C)C[C@@H]2[C@@H]3[C@H]([C@@H](O)C[C@@]21C)[C@]1(C)C=CC(=O)C=C1C[C@@H]3Cl	nt	2.6µM	nt	4.1µM	i
CCc1ccc(-c2nc(CSCC(=O)NC3CC3)c(C)o2)cc1	i	?	-74.3	i	i
CCOc1cc(S(=O)(=O)NCc2ccncc2)ccc1Cl	i	i[5.75 µM]	-84	i	i
CCCCOc1ccc(C(=O)NNC(=O)C2C3C=CC(C3)C2C(=O)O)cc1 (centres undefined)	i	i	-60.3	i	nt
CCn1c(SCC(=O)N2c3ccccc3CCc3ccccc32)nnc1-c1ccc(OC)cc1	i	4.15µM	i	9.28µM	i
CCOC(=O)N/N=C1\CC(C)CC(C)(C)C1 (centres undefined)	i	i	i	i	i
Cn1cc(/C=C/c2cc[n+](C)cc2)c2cc(Cl)ccc21	i	0.66µM	-102	0.17µM	i
CCOC(=O)N1CCC(N2C(=O)c3ccc(C(=O)Nc4cccc(OC)c4)cc3C2=O)CC1	i	i	i	i	nt
O=C(c1ccncc1)c1ccc(N2CCN(C3CC(=O)N(Cc4ccccc4)C3=O)CC2)cc1 (centres undefined)	i	?	-63.5	i	i
CCCCCc1c(C)nc(N2CCOCC2)[nH]c1=O	i	i	i	8.3µM	i
CN1CCC(N(C)S(=O)(=O)c2ccc(NC(=O)COc3ccc(Cl)cc3)cc2)CC1	i	8.3µM	i	4.1µM	nt
C=CCn1c(SCC(=O)NCCOC)nc2scc(-c3ccco3)c2c1=O	17.8µM	?	i	?	i
CCCCSCCCNC(=O)CS(=O)Cc1nc(-c2cccc(C)c2)oc1C (centres undefined)	44.7µM	i	i	?	i
O=C(O)c1cc2n(n1)C(C(F)(F)F)CC(C1CC1)N2 (centres undefined)	i	2.1µM	?	i	i
C[C@@]12CCC(OC(=O)c3ccccc3)CC1CCc1ccccc12 (some centres undefined)	nt	nt	nt	nt	i
O=C(COC(=O)c1cccs1)NC1CCCC1	i	i	i	?	i
Cn1c(-c2c(N)n(CCc3ccccc3)c3nc4ccccc4nc23)nc2ccccc21	i	nt	i	5.2µM	i
CC(=O)Nc1ccc(NC(=O)c2ccc(COc3ccccc3)cc2)cc1	i	i	i	i	i
O=C(NCc1ccco1)c1ccc2c(c1)N(Cc1c(F)cccc1Cl)C(=O)c1ccccc1S2	i	nt	i	nt	nt
Cc1ccc(Nc2nc(-c3ccc(O)c(O)c3)cs2)nc1	5.62µM	?	i	?	i
CS(=O)(=O)N1N=C(c2ccco2)CC1c1cccc([N+](=O)[O-])c1 (centres undefined)	45µM	i	i	i	i
COc1cc(C2Nc3c(F)cccc3C3C=CCC32)cc(Br)c1OC (centres undefined)	20µM	9.28µM	i	i	i
COc1ccc(-c2nc(CS(=O)(=O)CC(=O)NC3CCCCCC3)c(C)o2)cc1	?	i	i	?	nt
SMILES	Sm TGR inh	Pf growth 48h	HCMV inh	Pf growth 96h	FBPA Giardia inh
Cc1cc(C(=O)N/N=C/c2sc(N3CCOCC3)nc2-c2ccccc2)c(C)o1	?	?	i	?	i
Cc1cc(C)cc(NS(=O)(=O)c2ccc(-c3cc(C)no3)cc2)c1	i	nt	-80	nt	nt
COCCN(C(=O)Cc1cccs1)C(C(=O)NCc1ccc(OC)cc1)c1ccc(C)cc1 (centres undefined)	i	8.28µM	i	5.86µM	i
COCCn1c(N)c(N(Cc2ccccc2)C(=O)COc2ccccc2F)c(=O)[nH]c1=O	i	i	i	i	nt
c1ccc(COc2cccc(-c3cc4nc(NCCc5ccncc5)ccn4n3)c2)cc1	nt	nt	i	nt	nt
Clc1c(-c2ccccc2)nnn1-c1ccccc1	i	i	i	i	i
CN(C)CCCNc1c2c(nc3ccccc13)CCC2	i	10µM	-95	i	i
COCC(=O)N1CCC(Oc2ccc(C(=O)N(C)CCCC3CCCC3)cc2)CC1	i	i	-67	i	i
Cn1c(CS(=O)Cc2c(Cl)cccc2Cl)nnc1SCc1c(Cl)cccc1Cl (centres undefined)	i	?	i	4.7µM	i
Cc1cccc(NC(=O)COc2coc(CN3CCc4ccccc4C3)cc2=O)c1	i	8.3µM	i	?	nt
CCC(C)NC(=O)CSc1nnc(-c2ccc(C)cc2)c(-c2ccc(C)cc2)n1 (centres undefined)	i	nt	i	nt	nt
CC1CCC/C=C/C(=O)c2c(O)cc(O)cc2CC(=O)O1 (centres undefined)	7.94µM	?	-104.6	i	?
C[C@@H]1CN([C@@H](C)CO)C(=O)CCCn2cc(nn2)CO[C@H]1CN(C)C(=O)Nc1ccc(F)cc1	nt	nt	i	nt	nt
Cc1ccc(N(CC(=O)NC(C)C)C(=O)CCC(=O)Nc2nccs2)cc1	i	i	i	i	i
OCc1ccccc1OCc1ccccc1	nt	nt	i	nt	nt
CCOc1cccc(C(=O)N(Cc2ccc(C(C)C)cc2)C2CCS(=O)(=O)C2)c1 (centres undefined)	i	nt	i	nt	nt
Cc1ccccc1OCc1nc2ccccc2c(=O)n1/N=C/c1c[nH]c2ccccc12	i	i	i	?	i
Cc1cc(=O)oc2cc(OCC(=O)N3CCN(C(=O)c4ccco4)CC3)ccc12	i	i	i	i	i
CC(C)C[C@]1(c2ccccc2)ON(c2ccccc2C(F)(F)F)C1=O	i	9.3µM	i	?	nt
CC1(NC(=O)Cc2c(F)cccc2Cl)CCS(=O)(=O)C1 (centres undefined)	nt	nt	i	nt	nt
CC(NC(=O)CCc1nnc(-c2ccc(-c3ccccc3)cc2)o1)c1nc2ccccc2[nH]1 (centres undefined)	?	?	-68	i	i
CCCCCCSc1ccc([C@H]2N[C@@](CC(C)C)(C(=O)OC)[C@H]3C(=O)N(CC)C(=O)[C@@H]23)cc1	i	?	i	?	nt
OCCC1CN(CCCc2ccccc2)CCN1CCc1ccccc1 (centres undefined)	i	?	i	10µM	i
COc1cnn(Cc2ccccc2)c(=O)c1SCc1ccccc1	i	i	i	i	i
COc1cc2[nH]c3c(N4CCN(c5ccc(Cl)cc5)CC4)ncnc3c2cc1OC	i	4.1µM	?	?	i
SMILES	Sm TGR inh	Pf growth 48h	HCMV inh	Pf growth 96h	FBPA Giardia inh
O=C(/C=C/c1ccco1)NCc1ccc(F)cc1	3.2µM	i	i	?	i
O=C(Nc1ccccc1)C1=C[C@H](C2CCCCC2)C[C@H](OCCCCO)O1	nt	nt	-75.9	nt	nt
COc1ccc(N2C(=O)CC(N(C)CCc3ccc(OC)c(OC)c3)C2=O)cc1 (centres undefined)	i	9.3µM	i	i	i
O=C(NNC(=S)NC1CCCCC1)c1cccs1	i	i	i	i	i
O=S(=O)(NCCc1csc(-c2cccnc2)n1)c1cc(F)ccc1F	i	i	-61	?	i
Cc1nc(N(C)C)c2sc(=S)n(Cc3ccccc3)c2n1	i	?	i	i	i

Bioassay records as filed in PubChem.
